We go through eight molecules from PubChem BioAssay (Tox21).

Assay [1] in a line: qHTS assay for small molecule agonists of the p53 signaling pathway (AID 651631; calls by dose curve; also: nearly all actives have a fitted effect of over 15% in size). The procedure, abridged:
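Read-out is beta-lactamase FRET fluorescence measured 2 h after substrate addition at room temperature, in HCT-116 cells with a p53 response element-driven reporter exposed to compounds for 16 h at 37 °C.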
On the technique in general: qHTS replaces the single test concentration by a dilution series.

Assay [2] is described as follows: qHTS assay for small molecules that induce genotoxicity in human embryonic kidney cells expressing luciferase-tagged ATAD5 (AID 651632). Also: nearly all actives have a fitted effect of over 15% in size. The method, boiled down:
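Luminescence read-out: after 16 hr compound exposure at 37C, ATAD5-luciferase HEK293T cells received Amplite, 30 min RT, then CCD imaging. A rise in signal marks genotoxic stress.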

Assay [3] in a line: qHTS assay for small molecule agonists of the p53 signaling pathway - cell viability (AID 651633; calls by dose curve;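 also: p53RE-bla HCT reporter cells with a stable beta-lactamase p53 reporter; series mostly up to about 83 µM; nearly all actives have a fitted effect of over 30% in size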). The method, boiled down: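 p53RE-bla cells, seeded at 4,000 per well and rested 5 h at 37 C/5% CO2, received compounds in DMSO for 16 h at 37 C. CellTiter-Glo was then added, and luminescence was read after 30 min at room temperature to gauge cytotoxicity.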
A short description of assay [4]: qHTS assay for small molecules that induce genotoxicity in human embryonic kidney cells expressing luciferase-tagged ATAD5 - cell viability (AID 651634; calls by dose curve; also: nearly all actives have a fitted effect of over 25% in size). The procedure, abridged:
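HEK293T ATAD5-luc cells, 2,000/well; compound 15.5 hr, 37C/5% CO2; CellTiter-Fluor 30 min, 37C; fluorescence read.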

Assay [5] in a line: qHTS assay for small molecule disruptors of the mitochondrial membrane potential - cell viability (AID 720634; calls by dose curve;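 also: human HepG2 liver cancer cells; series mostly up to about 83 µM; nearly all actives have a fitted effect of over 20% in size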). The method, boiled down:
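Luminescence from CellTiter-Glo (ATP content) gave viability in HepG2 cells, read in the same wells as the MMP dye assay after 1 hr compound exposure at 37 C.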

The nature of assay [6]: qHTS assay to test for compound auto fluorescence at 590 nm (red) in HepG2 cells (AID 720674). The method, boiled down:
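Rose Bengal sodium served as the red fluorophore standard. HepG2 monolayers (overnight attachment, MEM with 10% FBS) were exposed to test compounds for 1 hr at 37 C and read at Ex 540/Em 590 nm.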

Assay [7] is described as follows: qHTS assay to test for compound auto fluorescence at 535 nm (green) in HepG2 cells (AID 720675).
Assay [8] can be described thus: qHTS assay to test for compound auto fluorescence at 460 nm (blue) in HEK293 cells (AID 720678). The method, boiled down:
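Blue read-out at excitation 405 nm and emission 460 nm follows overnight compound exposure of HEK293 cells at 37C in 5% CO2. Activity is given as auto fluorescence equivalency to triamterene.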

Assay [9] can be described thus: qHTS assay to test for compound auto fluorescence at 590 nm (red) in HEK293 cells (AID 720679). The method, boiled down:
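Red channel, Ex/Em 540/590nm; signal expressed as equivalency to Rose Bengal sodium. HEK293, 2,000 cells/well, 10% dialyzed FBS; 23 nL compound pinned after 4-5 hr attachment; overnight 37C/5% CO2 before reading.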

Assay [10] can be described thus: qHTS assay to test for compound auto fluorescence at 535 nm (green) in HEK293 cells (AID 720680).
The nature of assay [11]: qHTS assay to test for compound auto fluorescence at 460 nm (blue) in HEK293 cell free culture (AID 720681). The method, boiled down: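 Test compounds were pinned into cell-free culture medium (DMEM with 10% FBS) and fluorescence was read directly at Ex/Em 405/460 nm. Signals were expressed as fluorescence equivalents of triamterene, with DMSO vehicle as control.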
A short description of assay [12]: qHTS assay to test for compound auto fluorescence at 535 nm (green) in HEK293 cell free culture (AID 720682). The procedure, abridged:
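Fluorescein serves as the green reference fluorophore; each compound's intrinsic emission at 535 nm (excitation 485 nm) is reported as an equivalent amount of that dye, measured in serum-containing DMEM without cells.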

Assay [13] in a line: qHTS assay to test for compound auto fluorescence at 590 nm (red) in HEK293 cell free culture (AID 720683). The method, boiled down: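 Tox21 10K library compounds were pinned into cell-free DMEM with 10% FBS and fluorescence was read at excitation 540 nm. Activity is expressed as Rose Bengal sodium equivalency.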
The nature of assay [14]: qHTS assay to test for compound auto fluorescence at 590 nm (red) in HepG2 cell free culture (AID 720684). The method, boiled down: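 Ex 540 / Em 590 nm read of compound in cell-free MEM (10% FBS). Rose Bengal sodium reference.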
Assay [15] is described as follows: qHTS assay to test for compound auto fluorescence at 460 nm (blue) in HepG2 cell free culture (AID 720685). The procedure, abridged: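 Cell-free plates of MEM plus 10% FBS received 23 nL compound or DMSO vehicle; blue-channel (405/460 nm) intensity scored against triamterene as reference fluorophore.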
The nature of assay [16]: qHTS assay to test for compound auto fluorescence at 535 nm (green) in HepG2 cell free culture (AID 720686).
Assay [17] is described as follows: qHTS assay to test for compound auto fluorescence at 460 nm (blue) in HepG2 cells (AID 720687). The procedure, abridged: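 Cells (2,000/well in MEM with 10% FBS) attached overnight at 37 C, then were exposed to compound or DMSO for 1 hr at 37 C, 5% CO2. Fluorescence read at Ex/Em 405/460 nm, expressed as triamterene-equivalent signal.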
In assay [18] the target is Glucocorticoid receptor (Homo sapiens) (UniProt P04150). The assay is described as follows: qHTS assay to identify small molecule antagonists of the glucocorticoid receptor (GR) signaling pathway (AID 720692; active = well fitted inhibition curve with a large enough effect in the signal ratio in the repeat runs, not every such curve was filed as active; the % refers to the signal ratio). The method, boiled down: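 Read-out: beta-lactamase FRET substrate fluorescence, 2 h at room temperature, in HeLa cells stably carrying a GRE-driven bla reporter. Compounds were co-incubated with 5 nM dexamethasone agonist (final) for 18 h at 37 C.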

A short description of assay [19]: qHTS assay for small molecule disruptors of the mitochondrial membrane potential (AID 720635). Also: potency is read from the fitted curve at half-maximal effect. The procedure, abridged:
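HepG2 cells (2,000/well) attached overnight at 37C, then took compound for 1 hr at 37C, 5% CO2. Mito-MPS dye was added for 30 min; fluorescence was read at 490/535 nm (monomers) and 540/590 nm (aggregates).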

Assay [20] concerns the target Glucocorticoid receptor (Homo sapiens) (UniProt P04150). Kind of assay: qHTS assay to identify small molecule agonists of the glucocorticoid receptor (GR) signaling pathway (AID 720691; active = well fitted activation curve with a large enough effect in the signal ratio in the repeat runs, not every such curve was filed as active; the % refers to the signal ratio). The procedure, abridged:
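HeLa GR-bla reporter line; cells pre-incubated 4 h, compound in DMSO 18 h at 37 C; LiveBLAzer B/G FRET substrate 2 h RT; fluorescence intensity read-out.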

Molecules are shown by their SMILES. A number with no mark means an inactive call. Results filed as inconclusive are left out. Activity calls are given as the source filed them. Unless noted, calls follow the shape of the dose curve; as a rule, active = well fitted curve in the direction sought with a large enough effect in the repeat runs; inconclusive = weak or mixed curves; inactive = no such curve, though single readings can be large; an effect the other way counts as inactive or inconclusive.
% is scaled to controls: 0 for no effect and ±100 for the full control effect.

Chain of Glucocorticoid receptor (Homo sapiens) (P04150 whole entry, looked up): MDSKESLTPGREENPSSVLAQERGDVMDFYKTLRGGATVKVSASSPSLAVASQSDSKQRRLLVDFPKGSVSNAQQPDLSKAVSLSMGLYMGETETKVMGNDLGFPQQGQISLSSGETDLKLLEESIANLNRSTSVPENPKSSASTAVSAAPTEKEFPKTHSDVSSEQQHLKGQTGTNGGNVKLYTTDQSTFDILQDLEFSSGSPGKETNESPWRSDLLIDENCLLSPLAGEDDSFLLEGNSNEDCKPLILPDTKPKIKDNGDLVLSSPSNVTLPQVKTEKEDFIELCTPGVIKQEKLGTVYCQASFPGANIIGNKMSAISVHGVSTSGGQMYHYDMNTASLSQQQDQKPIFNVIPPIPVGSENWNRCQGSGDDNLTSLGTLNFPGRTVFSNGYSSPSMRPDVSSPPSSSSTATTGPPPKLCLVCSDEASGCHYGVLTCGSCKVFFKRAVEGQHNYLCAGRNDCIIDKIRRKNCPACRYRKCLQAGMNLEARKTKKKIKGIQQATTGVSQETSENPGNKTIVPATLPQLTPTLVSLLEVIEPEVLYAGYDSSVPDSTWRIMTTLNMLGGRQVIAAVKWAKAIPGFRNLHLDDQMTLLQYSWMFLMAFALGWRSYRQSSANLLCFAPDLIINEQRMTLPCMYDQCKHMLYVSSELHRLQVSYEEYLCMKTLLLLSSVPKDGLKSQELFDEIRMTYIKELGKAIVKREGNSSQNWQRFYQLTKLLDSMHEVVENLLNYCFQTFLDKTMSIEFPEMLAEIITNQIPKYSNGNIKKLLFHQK

As for `COc1cc(Cl)ccc1Cl`, the Potency result in assay [1], in assay [2], in [3], in assay [4], in [5] and in [18] was “inactive” each time. Further, the outcome in assay [6], in [7], in [8], in [9], in assay [10] and in [11] was inactive. Moreover, the result in assay [12], in assay [13], in [14], in assay [15], in [16] and in assay [17] was inactive.

`COc1nc(C)nc(NC(=O)NS(=O)(=O)c2ccccc2OCCCl)n1`: the Potency result in assay [1], in assay [2], in assay [3], in assay [4], in assay [5] and in [19] was “inactive” in each case. The Potency entry in assay [20] and in assay [18] was “inactive” throughout. The molecule was classed as inactive in assay [6], in assay [7], in assay [8], in [10], in assay [11] and in assay [12]. In addition, the outcome in [13], in [14], in [15] and in assay [16] was inactive.

On to `CN(CC1(C)CCCO1)S(=O)(=O)c1ccc(Cl)c(S(N)(=O)=O)c1` (stereo not given), for which the Potency result in assay [1], in assay [2], in assay [3], in [4], in assay [5] and in assay [19] was “inactive” throughout. Moreover, the call in assay [6], in assay [7], in assay [8], in assay [9], in [10] and in assay [11] was inactive. The call in assay [12], in [14], in assay [15], in assay [16] and in assay [17] was inactive.

With `CCCNC(C)C(=O)Nc1c(C)csc1C(=O)OC` (stereo not given), the Potency result in assay [1], in assay [2], in [3], in assay [4], in assay [5] and in assay [19] was “inactive” each time. Moreover, the Potency result in assay [20] and in assay [18] was “inactive” in each case. Further, in assay [6], the fluorescence, relative to Rose Bengal is 0.288% [at 18.6 µM]. In addition, the fluorescence, % of fluorescein control is -0.0675% [at 18.6 µM] in [7] and 0.063% [at 18.6 µM] in assay [16]. Moreover, the fluorescence, % of fluorescein in assay [10] is -0.0722% [at 18.6 µM]. In addition, the fluorescence, % of fluorescent control in [11] was -0.0092% [at 18.6 µM]; in assay [13] it was 0.0164% [at 18.6 µM]; in assay [15], -0.0067% [at 18.6 µM]; in assay [17] it was 0.025% [at 18.6 µM]. In addition, the activity change in assay [12] was -0.0482% [at 18.6 µM].

With `NNS(=O)(=O)c1ccc(Oc2ccc(S(=O)(=O)NN)cc2)cc1`, the Potency entry in [1], in [2], in assay [3], in [4] and in assay [5] was “inactive” in each case. Further, the result in [6], in assay [7], in assay [8], in assay [9], in [11] and in assay [12] was inactive. In addition, the outcome in assay [14], in [15], in assay [16] and in [17] was inactive.

As to `CCCCCOc1ccc(C2SC(=O)NC2=O)cc1OCC` (stereo not given), the Potency entry in assay [1], in assay [2], in assay [3], in assay [4] and in [5] was “inactive” each time. The Potency in [19] was 29.8 µM (active). In addition, the call in assay [6], in assay [7], in assay [9], in [10], in assay [11] and in assay [12] was inactive. The molecule was classed as inactive in assay [13], in assay [14], in assay [15], in [16] and in assay [17].

On to `O=C1CCC(C2CCCCC2)CC1`, for which the Potency entry in assay [1], in assay [2], in assay [3], in assay [4], in [5] and in [19] was “inactive” each time. Moreover, the Potency result in [18] was “inactive”. The call in assay [6], in assay [7], in assay [8], in assay [9], in assay [10] and in assay [12] was inactive. In addition, the molecule was called inactive in assay [15], in assay [16] and in assay [17].

`OCC(CBr)(CBr)CBr`: the Potency entry in [1], in assay [2], in [3], in [4], in assay [5] and in assay [18] was “inactive” throughout. Besides, the molecule was called inactive in [6], in assay [7], in [8], in [9], in assay [10] and in [12]. Further, the outcome in assay [13], in assay [14], in assay [15], in assay [16] and in assay [17] was inactive.
